Screening results (PubChem BioAssay)
TDP1 cell CPT: growth inhibition of DT40 Tdp1-/-;hTDP1 cells with camptothecin (screen for TDP1 inhibitors); 420,000 tested, 12% active; chicken DT40 Tdp1-/-;hTDP1 cells + 20 nM CPT, ATP luminescence, 48 h; AID 686979; Potency, µM (doses to about 46.2 µM), for inactives: at the highest dose activity change, negative = growth inhibition, most hits filed as inhibitors; note: nearly all actives have a fitted effect of over 55% in size
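Cell growth measured by CellTiter-Glo luminescence after a minimum 48 h, 37 C compound exposure with 20 nM CPT in Tdp1-knockout DT40 cells stably expressing hTDP1, seeded 400/well; qHTS titration format.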
Gal4-VP16 FLuc: counter-screen for ROR gamma inhibitors: Gal4-VP16 reporter; Drosophila S2 Gal4-VP16 UAS-luciferase, luminescence, 20 h; 310,000 tested, 3.5% active; Potency, µM (titrated, usually from 53.6 µM), without a hit: at the highest dose activity, negative = inhibition, usual class: inhibitors;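 note: Gal4-VP16 expression switched on by copper sulfate through the metallothionein promoter; nearly all actives have a fitted effect of over 50% in size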
TDP1 block: blocks human tyrosyl-DNA phosphodiesterase 1 | Q9NUW8 | recombinant TDP1, AlphaScreen DNA substrate cleavage | Potency, µM (top dose mostly 130 µM), without a hit: at the highest dose activity change, negative = inhibition, most hits filed as inhibitors | 350,000 tested, 0.28% active; note: nearly all actives have a fitted effect of over 40% in size
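AlphaScreen read-out: signal falls as enzyme removes the 3' tyrosine-FITC from a 5'-biotinylated DNA oligo (15 nM, 5 min, RT). Enzyme was E. coli-made recombinant Tdp1 at 1 nM, exposed to compound for 15 min beforehand; beads 10 ug/ml, 10 min.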
TDP1 cell noCPT: qHTS for Inhibitors of human tyrosyl-DNA phosphodiesterase 1 (TDP1): qHTS in cells in absence of CPT. DT40 Tdp1-/- hTDP1 cells, no CPT, ATP luminescence, 48 h. Potency, µM (top dose mostly 46.2 µM), without a hit: at the top dose activity change, negative = growth inhibition, usual class: inhibitors. 420,000 tested, 15% active. AID 686978, 2013; note: nearly all actives have a fitted effect of over 55% in size
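Compound effects on proliferation are scored in DT40 Tdp1-/-;hTDP1 cells in the absence of CPT. ATP levels (CellTiter-Glo luminescence) are recorded after a ≥48 hr, 37 °C incubation.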
RORgamma inh: inhibitors of mouse ROR gamma transcriptional activity; P51450; Drosophila S2 Gal4-RORgamma UAS-luciferase reporter, 20 h; Potency, µM (top dose mostly 53.6 µM), for the others: top-dose activity change, negative = inhibition, most hits filed as inhibitors; 310,000 tested, 5.4% active; AID 2551; note: nearly all actives have a fitted effect of over 60% in size
Target sequence (P51450 whole entry, looked up, the tested form may be a part): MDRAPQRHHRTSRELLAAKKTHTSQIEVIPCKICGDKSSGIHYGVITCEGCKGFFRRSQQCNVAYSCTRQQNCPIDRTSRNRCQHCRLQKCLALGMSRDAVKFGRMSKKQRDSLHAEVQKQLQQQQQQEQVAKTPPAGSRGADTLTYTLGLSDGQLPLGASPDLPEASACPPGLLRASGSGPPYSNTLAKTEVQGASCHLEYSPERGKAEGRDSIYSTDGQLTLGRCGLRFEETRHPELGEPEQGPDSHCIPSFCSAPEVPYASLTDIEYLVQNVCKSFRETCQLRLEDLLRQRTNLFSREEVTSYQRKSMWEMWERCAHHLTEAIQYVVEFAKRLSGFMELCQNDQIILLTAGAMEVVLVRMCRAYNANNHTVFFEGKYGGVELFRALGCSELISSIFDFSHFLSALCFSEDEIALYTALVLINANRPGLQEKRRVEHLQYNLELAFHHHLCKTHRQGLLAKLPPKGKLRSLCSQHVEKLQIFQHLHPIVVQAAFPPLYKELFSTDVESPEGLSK
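A Gal4/UAS one-hybrid system in insect cells: metallothionein-promoter Gal4–ROR gamma fusion plus Photinus luciferase reporter. Copper sulfate 700 uM final, 20 hr ambient incubation, luminescent detection after 10 min with reagent.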
Starred values were filed as active, the others as inactive; ? = inconclusive; . = no result shown; [ ] = remark or other dose. Sampled rows, rich in hits. Any-hit rate of the full collection: about 19%. Calls come from the whole dose curve; as a rule, active = well fitted curve in the direction sought with a large enough effect; inconclusive = small, poorly fitted or top-dose-only effect, or another doubt; inactive = no such curve, though single readings can be large; an effect the other way counts as inactive or inconclusive. % is set by controls: 0 for no effect and ±100 for the full control effect; potency is the fitted concentration of half-maximal effect.

SMILES	TDP1 cell CPT	Gal4-VP16 FLuc	TDP1 block	TDP1 cell noCPT	RORgamma inh
COc1ccc(C(NC(=O)/C=C/c2ccco2)c2ccc(OC)c(OC)c2)cc1 (stereo not given)	-15.3%	0.2%	2.6%	-4.4%	7.7%
CC(C)(C)C(=O)/C(=C/c1ccc(Cl)cc1)n1cncn1	5.8µM*	-20.3%	.	5.17µM*	?
O=C1C=C(NCc2ccncc2)CC(c2ccccc2)C1 (stereo not given)	-14.1%	-11.3%	-1.0%	-15.3%	-10.3%
CCCCNC(=O)NNc1nc(Cl)cc(C)c1C#N	?	14.1µM*	1.2%	-12.7%	-26.2%
CSc1ccccc1C(=O)N1CCC(n2nccc2NC(=O)C(C)(C)C)CC1	-23.8%	-8.0%	2.8%	-17.9%	-0.9%
COc1ccc(CNC(=O)/C=C/c2ccc(S(=O)(=O)NCc3ccco3)cc2)cc1OC	?	-1.2%	3.5%	25.9µM*	?
Cc1ccc(NCc2ccc(O)c3ncccc23)cc1	?	1.78µM*	0.0%	?	1µM*
O=C(NC(=S)Nc1ccccc1N1CCOCC1)c1cccc([N+](=O)[O-])c1	-18.8%	3.98µM*	8.3%	-27.9%	1.58µM*
CCOc1ccc(CCN2C(=O)C(=O)N([C@@H](Cc3ccccc3)CN3CCC[C@H]3CN3C(=O)C(=O)NC[C@@H]3CC(C)C)C[C@@H]2Cc2ccc(O)cc2)cc1	-91.2%	.	.	?	.
CCNS(=O)(=O)c1ccc(CCC(=O)Nc2ccccc2C(=O)OC)cc1	-18.3%	2.2%	-0.6%	?	6.8%
COC(=O)N1CCC2(CCN(Cc3ccc(C#N)cc3)CC2)CC1	1.64µM*	-26.8%	.	?	?
COc1ccccc1NC(=O)CSc1nnc(CNC(=O)c2ccco2)n1C	-6.5%	2.6%	.	-13.1%	11.6%
CCOC(=O)c1sc(NC(=O)C2c3ccccc3Oc3ccccc32)c(C#N)c1C	11.6µM*	.	-4.2%	16.4µM*	.
FC(F)(F)c1cc(Cl)c2nc(-c3ccccc3)c(Cc3ccsc3)n2c1	-17.1%	.	.	-16.3%	.
CSc1ccc(Cl)c(C(=O)NCc2ccco2)c1	16.4µM*	-0.8%	-1.0%	?	7.1%
COc1ccc2c(c1OC)C(=O)N(c1cccc(C(F)(F)F)c1)C2	?	-1.2%	1.0%	?	?
CC(C)C(=O)N(Nc1nc2ccccc2s1)C(=O)C(C)C	-6.8%	-15.2%	2.7%	6.5%	3.3%
CCOC(=O)[C@@H]1[C@H]2COc3cc(OC)ccc3[C@H]2N2C(=O)N(c3ccc(Br)cc3)C(=O)[C@]12C	-9.8%	.	0.7%	?	.
O=C(c1ccccc1[N+](=O)[O-])N(CCc1ccccc1)Cc1ccccc1	16.4µM*	-0.3%	2.5%	11.6µM*	-5.2%
Cc1cccc(NC(=S)N2CCCCC2)c1	?	17.8µM*	8.2%	?	?
CCOc1ccc(C2NC(=O)C(C#N)=C(S)N2c2ccc(C)cc2)cc1OC (stereo not given)	?	?	-1.1%	?	14.1µM*
CCOc1cc(CNCCO)cc(Br)c1OCc1cccs1	14.6µM*	-28.8%	4.3%	18.4µM*	?
CC(=O)C1(O)CCC2C3CCC4CC(=O)CCC4(C)C3C(=O)CC21C (stereo not given)	9.5%	.	.	-0.8%	.
CCOC(=O)C1(C)CCCN1C(=O)c1snnc1C (stereo not given)	1.9%	.	.	-4.2%	.
CCOc1ccc(NC(=O)CN2CCN(CC(=O)c3ccc(OC)c(OC)c3)CC2)cc1	?	5.2%	4.5%	?	2.51µM*
